# Cardio protect: protects H9c2 cardiomyocytes from peroxide injury | AID 588492 | H2O2 injury protection, ATPLite, 2 h | 0.63% of 360,000 active | protection from H2O2 cell death, % at 20 µM;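 active = compounds giving at least 50% protection of heart cells from peroxide-induced death in the single-dose screen, raw or plate-pattern-corrected value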;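 also: 0% = DMSO wells with peroxide and 100% = DMSO wells without peroxide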
# A3G deaminase: blocks human APOBEC3G single-stranded DNA deamination; Q9HC16; recombinant A3G, ssDNA deamination FAM/TAMRA fluorescence; AID 493012; 0.28% of 330,000 active; inhibition, % at 20 µM;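 active = inhibition of at least 40% at 20 µM, with no more than 30% in the related APOBEC3A deaminase screen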;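 also: plate controls were DMSO wells with A3G for no effect and wells lacking A3G enzyme for full effect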
# Target sequence (Q9HC16 whole entry, looked up): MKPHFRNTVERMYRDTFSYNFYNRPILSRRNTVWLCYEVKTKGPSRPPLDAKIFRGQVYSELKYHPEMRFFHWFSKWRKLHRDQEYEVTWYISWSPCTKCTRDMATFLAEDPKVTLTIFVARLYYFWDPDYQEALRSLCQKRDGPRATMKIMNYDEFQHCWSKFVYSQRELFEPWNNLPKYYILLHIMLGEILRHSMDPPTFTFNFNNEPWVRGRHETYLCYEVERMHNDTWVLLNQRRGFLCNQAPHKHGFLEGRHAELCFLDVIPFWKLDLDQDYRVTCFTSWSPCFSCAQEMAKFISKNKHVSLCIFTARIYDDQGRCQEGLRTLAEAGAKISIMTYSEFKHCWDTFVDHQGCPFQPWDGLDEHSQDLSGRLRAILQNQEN
# TAG inh: inhibitors of triacylglycerol accumulation. H9c2 cells, Nile Red lipid (TAG) fluorescence; cells loaded with 200 µM oleic acid. inhibition, % at 12.5 µM. 0.66% of 230,000 active;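 active = pattern-corrected inhibition of lipid staining of at least 50% with the nuclear-stain viability signal not falling by more than 50%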;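 also: 0% = DMSO wells and 100% = triacsin C control wells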
# PfG6PD inh: PfG6PD (Plasmodium falciparum) enzyme inhibition; PfGluPho enzyme, NADPH resazurin-diaphorase fluorescence; inhibition, % at 20 µM; 0.78% of 350,000 active; AID 504690;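 active = inhibition reaching at least a set limit at 20 µM in the primary screen, cut at about 59% in these data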;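 also: 0% = DMSO wells with substrate and 100% = DMSO wells lacking glucose-6-phosphate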
# APOBEC3A inh: inhibitors of human APOBEC3A DNA deaminase | recombinant A3A, FAM/TAMRA ssDNA deamination fluorescence | 0.41% of 330,000 active | inhibition, % at 20 µM | P31941;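 active = at least 40% inhibition at 20 µM here, with at most 30% in a related deaminase screen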;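 also: plate controls were A3A with DMSO for no effect and wells lacking A3A enzyme for full effect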
# Target sequence (P31941 whole entry, looked up): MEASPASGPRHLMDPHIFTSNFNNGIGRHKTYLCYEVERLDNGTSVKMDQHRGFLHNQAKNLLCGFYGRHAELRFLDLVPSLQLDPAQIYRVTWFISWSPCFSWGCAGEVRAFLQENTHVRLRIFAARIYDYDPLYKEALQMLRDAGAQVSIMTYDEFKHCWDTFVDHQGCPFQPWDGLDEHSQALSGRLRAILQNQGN
# NadD block: blocks S. aureus nicotinate mononucleotide adenylyltransferase; 0.78% of 360,000 active; purified NadD enzyme, colorimetric absorbance read-out; inhibition, % at 20 µM; AID 602399; in the data active = inhibition above about 26%
# Numbers without * were called inactive; . = not tested or not shown; ! = not confirmed by another sample. In the library only some 2.9% were active in any assay of this set; here they are far more common.
SMILES,Cardio protect,A3G deaminase,TAG inh,PfG6PD inh,APOBEC3A inh,NadD block
O=C(Nc1nc(-c2ccc(S(=O)(=O)N3CCCC3)cc2)cs1)C1COc2ccccc2O1 (stereo not drawn),66*,-6,33,-9,-5,28
COc1ccc(NC(=O)COc2cccc3c2CCNC3=O)cc1,68*,-4,-3,4,-3,-4
Cc1cccn2c(=O)c(C=O)c(Nc3ccccc3)nc12,1,-3,.,4,2,1
O=C(Nc1cccc(-c2nc3ccccc3[nH]2)c1)c1cccc(NC(=O)c2ccco2)c1,-16,2,.,0,5,28
CC(C)(C)OC(=O)NCCCCCNC(=O)c1nc[nH]c1C(=O)NCC(=O)OCc1ccccc1,20,-1,.,2,2,13
Oc1ccccc1/C=N/Nc1nc2ccccc2o1,8,1,63*,-4,3,2
CCCCCCCCCCCCCCCC[n+]1ccccc1,-41,.,54*!,-9,.,17
COc1ccc(N2CCN(CNC(=O)c3ccccc3)CC2)cc1,11,-4,.,18,-3,6
COc1ccc(-c2cc(-c3ccccc3)c(C#N)c(S(C)(=O)=O)n2)cc1,-15,-4,15,6,-3,-4
O=S(=O)(O)c1ccc(O)c2cc(Nc3ccccc3)ccc12,-4,.,-6,39,.,68*
O=C1OCCN1C(=O)[C@H]1[C@H](c2ccc(F)cc2)C(c2ccc(F)cc2)=NN1c1ccc(Br)cc1,8,-3,-3,12,-2,21
O=c1cc(-c2ccc(O)cc2)oc2ccccc12,22,5,.,3,2,-1
COc1ccc(C=CC(=O)c2ccc3cc(OC)c(OC)cc3c2)cc1OC,53*,.,17,29,.,-18
Cc1cc(N=Cc2cc(Br)ccc2O)no1,57*,-2,.,-5,0,-8
C/C(=N\Nc1nnc2c3ccccc3n(C)c2n1)c1ccc(C)o1,70*,-1,.,4,0,-1
O=C(CCCn1c(SCC(=O)c2ccc(O)c(O)c2)nc2ccccc2c1=O)NCC1CCCO1 (stereo not drawn),53*,-3,.,-20,13,10
c1ccc(Sc2ccccn2)cc1,1,-5,4,1,-2,-8
O=C(CN1C(=O)NC2(CCOc3ccccc32)C1=O)NCCc1ccc(F)cc1 (stereo not drawn),2,-5,0,9,1,-2
Cc1cc(NC(=O)COC(=O)COc2ccc3c4c(c(=O)oc3c2)CCC4)no1,53*,-4,10,-10,0,-4
CS(=O)(=O)Nc1cccc(NC(=O)c2cccc3c(-c4cccc(C(N)=O)c4)coc23)c1,54*,.,-13,.,.,0
O=C1c2c([N+](=O)[O-])cc([N+](=O)[O-])cc2S(=O)N1Cc1ccccc1 (stereo not drawn),1,38,-3,62*,2,0
CCOC(=O)c1c(C)[nH]c(C)c1C(=O)CSc1nc2ccccc2c(=O)n1-c1ccc(CC)cc1,14,-5,.,25,-1,5
COc1ccccc1NS(=O)(=O)c1cc(C(=O)NC2CC(C)(C)NC(C)(C)C2)ccc1Cl,12,.,21,-4,.,1
COc1cccc(NC(=O)COc2cccc3c2CCNC3=O)c1,56*,-7,3,1,0,-5
Cc1ccc(C(=O)Nc2nc(-c3ccccn3)cs2)o1,47,-4,-4,4,5,7
SMILES,Cardio protect,A3G deaminase,TAG inh,PfG6PD inh,APOBEC3A inh,NadD block
COc1cc(Cl)ccc1OCc1cc(C(=O)NC(C)Cc2cccnc2)no1 (stereo not drawn),3,-5,2,-11,-1,2
COc1ccccc1N1CCN(/N=C/c2cccc(O)c2)CC1,-8,-7,-11,8,-6,3
COc1ccc(S(N)(=O)=O)cc1C(N)=O,5,-4,.,-16,-2,0
COc1ccc(NS(=O)(=O)c2cc(NC(=O)c3cccc(OCc4c(C)noc4C)c3)ccc2OC)cc1,13,-6,.,7,-3,4
Cc1[nH]c2ccccc2c1/C=N/NC(=O)c1cccs1,56*,-6,16,12,-1,-4
Cc1cc(C)n(CCC(=O)N/N=C/c2ccccc2O)n1,54*,-4,.,-30,-5,-2
COc1ccc2[nH]c3c(c(=O)c2c1)CCCC3,3,.,.,.,.,1
O=C(NCCN1CCN(c2ccccc2F)CC1)c1cccn2c(=O)c3ccccc3nc12,71*,0,30,10,0,6
CCc1cc(C(=O)N(C)CC(=O)N(CC(C)C)c2c(N)n(CC(C)C)c(=O)[nH]c2=O)sc1C,4,-3,-11,6,5,2
CCOC(=O)C1(Cc2ccccc2C)CCCN(C(=O)CCn2nccc2C)C1 (stereo not drawn),10,-3,-13,2,-2,0
COc1ccc(/C=C/c2cc(O)cc(OC3OC(CO)C(O)C(O)C3O)c2)cc1 (stereo not drawn),-22,.,4,-11,.,1
COC(=O)c1c(C)oc2ccc(N(C(=O)Oc3ccccc3)S(=O)(=O)c3ccc(Cl)c([N+](=O)[O-])c3)cc12,-15,3,.,-4,20,31*
COc1ccc([N+](=O)[O-])cc1C1NN=C(c2ccccc2O)S1 (stereo not drawn),-3,-5,14,1,-4,35*
Cc1cc(C)c2sc(NC(=O)c3ccc([N+](=O)[O-])o3)nc2c1,-5,3,57*,31,-1,4
O=C1NC(=O)C2(CCCCCCC2)N1,-2,.,-9,-7,.,-2
CCOC(=O)CC1=C(C(=O)OCC)C(c2cccnc2)C(C#N)=C(N)O1 (stereo not drawn),-1,-1,.,6,3,0
C/C(=N\NC(=O)C(C)Oc1ccc([N+](=O)[O-])cc1)c1ccccn1 (stereo not drawn),50*,-6,.,-21,-4,-7
Cc1cc2ncn(/N=C/c3cccnc3)c2cc1C,12,-4,-30,-3,-3,0
Cn1c(N=Nc2ccc(N3CCOCC3)cc2)[n+](C)c2ccccc21,-13,.,51*,51,.,-1
COC(=O)c1cc(S(=O)(=O)NCC2CCN(CCc3cccs3)CC2)cn1C,2,0,.,2,-3,0
COc1cc2c(c(OC)c1OC)-c1ccc(NCc3ccccc3)c(=O)cc1C(NC(C)=O)CC2 (stereo not drawn),8,.,24,5,.,1
CC(=O)c1cccc(Nc2nc(-c3sc(N)nc3C)cs2)c1,70*,-6,-1,18,-6,17
Oc1ccc(C2CNCc3sccc32)cc1O (stereo not drawn),54*,18,-5,28,1,3

# Assay outcomes from PubChem BioAssay.
